Measurements: PubChem BioAssay AID1345085 (National Center for Advancing Translational Sciences (NCATS), 2018)
Results filed as inconclusive are left out. Values without a mark were called inactive. Activity calls are given as the source filed them. Calls come from the whole dose curve; as a rule, active = well fitted cell-killing curve with a large enough effect; inconclusive = small, poorly fitted or top-dose-only effect, or effect the other way; inactive = no such curve, though single readings can be large or run the other way.

These molecules were tested on JEG-3 (assay: Confirmatory qHTS for gynecologic anti-cancer compounds from libraries of approved drugs and bioactive compounds). Details: gynecologic cancer cell panel viability, ATPlite luminescence, 48 h; series mostly up to 57.6 µM; activity change, negative = viability loss: at the top concentration.
How it was run: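 Seeding 1,000 cells per well preceded overnight (16 h) attachment, after which 48 h drug treatment across 57.5 uM–0.977 nM (11 points) was applied. Remaining cellular ATP, detected by ATPlite luminescence, defined IC50.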
% is set by controls: 0 for no effect and ±100 for the full control effect; potency is the fitted concentration of half-maximal effect.
Note: nearly all actives have a fitted effect of over 55% in size.

Row | SMILES | Potency | activity change, negative = viability loss
1 | C/C=C(/C)C(=O)O[C@H]1C(C)=C2[C@H]([C@@H]1OC(=O)CCCCCCC)[C@@](C)(OC(C)=O)C[C@H](OC(=O)CCC)[C@@]1(O)[C@H]2OC(=O)[C@@]1(C)O | 54.4 nM (active) | 
2 | CCOc1ccccc1-n1c(C(C)N2CCN(C(=O)COc3ccc(Cl)cc3)CC2)nc2ccccc2c1=O (centres undefined) | 10900 nM (active) | 
3 | CCC(=O)O[C@H]1CC[C@H]2[C@@H]3CCC4=CC(=O)CC[C@]4(C)[C@H]3CC[C@]12C |  | -32.1%
4 | Cc1sc2c(c1C)C(c1ccc(Cl)cc1)=NC(CC(=O)OC(C)(C)C)c1nnc(C)n1-2 (centres undefined) | 1930 nM (active) | 
5 | C[C@H]1CCC/C=C/C2C[C@H](O)C[C@H]2[C@H](O)/C=C/C(=O)O1 (some centres undefined) | 344 nM (active) | 
6 | C[C@]12CC[C@H]3[C@@H](CCC4=CC(=O)CC[C@@H]43)[C@@H]1CC[C@@H]2OC(=O)CCc1ccccc1 |  | 10%
7 | C=C(C)[C@H]1Cc2c(ccc3c2O[C@@H]2COc4cc(OC)c(OC)cc4[C@@H]2C3=O)O1 | 27.3 nM (active) | 
8 | O=C(O)Cc1ccccc1 |  | 3.89%
9 | CCN1CCN(C(=O)Cc2ccc(Nc3ncc(F)c(Nc4ccc(C(=O)Nc5ccccc5Cl)cc4)n3)cc2)CC1 |  | -5.82%
